The nature of assay [1]: qHTS assay for small molecules that induce genotoxicity in human embryonic kidney cells expressing luciferase-tagged ATAD5 (AID 651632). Note: nearly all actives have a fitted effect of over 15% in size. Note: potency is the fitted concentration of half-maximal effect. The gist of the method:
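DMSO vehicle served as the control. HEK293T reporter cells, 16 hr at 37C, then 30 min Amplite at room temperature; ATAD5 induction is measured as luciferase activity.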
On the technique in general: Quantitative high-throughput screening tests each substance at several concentrations.

Assay [2] in a line: qHTS assay for small molecules that induce genotoxicity in human embryonic kidney cells expressing luciferase-tagged ATAD5 - cell viability (AID 651634; calls by dose curve; note: nearly all actives have a fitted effect of over 25% in size; note: potency is the fitted concentration of half-maximal effect). The gist of the method: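 Here HEK293T cells with the ATAD5 luciferase reporter are incubated with test compounds for 15.5 hr, and cytotoxicity is then gauged by measuring protease activity in live cells using fluorescence.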

Assay [3] is described as follows: qHTS assay for small molecule disruptors of the mitochondrial membrane potential - cell viability (AID 720634; calls by dose curve; note: nearly all actives have a fitted effect of over 20% in size; note: potency is the fitted concentration of half-maximal effect). A digest of the protocol:
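Viability of HepG2 cells is scored from ATP content by luminescence; cells are exposed to compound for 1 hr at 37 C and 5% CO2, then dosed with m-MPI dye before the CellTiter-Glo reagent.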

Assay [4] can be described thus: qHTS assay to test for compound auto fluorescence at 590 nm (red) in HepG2 cells (AID 720674). The gist of the method:
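Red autofluorescence (Ex/Em 540/590 nm, Rose Bengal sodium equivalents) was measured in HepG2 cells, 2,000 per well in MEM plus 10% FBS, plated overnight at 37 C. Readings were taken 1 hr after adding 23 nL compound or DMSO, at 37 C and 5% CO2.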

A short description of assay [5]: qHTS assay to test for compound auto fluorescence at 460 nm (blue) in HEK293 cell free culture (AID 720681). A digest of the protocol:
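Blue fluorescence (Ex 405/Em 460 nm, triamterene-equivalent) was read immediately after pin transfer of compound or DMSO into medium (DMEM, 10% FBS) without cells.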

Assay [6] can be described thus: qHTS assay to test for compound auto fluorescence at 535 nm (green) in HEK293 cell free culture (AID 720682). A digest of the protocol: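 Measurement is a direct plate read of green fluorescence (485 nm in, 535 nm out) after compound addition to serum-supplemented DMEM lacking cells, with fluorescein used to express intensities.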
A short description of assay [7]: qHTS assay to test for compound auto fluorescence at 590 nm (red) in HEK293 cell free culture (AID 720683). The gist of the method:
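Red-channel autofluorescence of compounds in culture medium (DMEM, 10% FBS), no cells, measured at 540/590 nm. Rose Bengal sodium is the reference fluorophore for equivalence.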

Assay [8] is described as follows: qHTS assay to test for compound auto fluorescence at 460 nm (blue) in HepG2 cell free culture (AID 720685). The gist of the method:
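Cell-free plates of MEM plus 10% FBS received 23 nL compound or DMSO vehicle; blue-channel (405/460 nm) intensity scored against triamterene as reference fluorophore.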

Assay [9] can be described thus: qHTS assay to test for compound auto fluorescence at 535 nm (green) in HepG2 cell free culture (AID 720686).
Assay [10] in a line: qHTS assay to test for compound auto fluorescence at 460 nm (blue) in HepG2 cells (AID 720687). The gist of the method: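 Blue-channel autofluorescence (Ex/Em 405/460 nm, triamterene-equivalent) was measured after 1 hr compound exposure at 37 C, 5% CO2. Cells were HepG2, plated overnight at 37 C in MEM plus 10% FBS.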
Assay [11] in a line: qHTS assay to identify small molecule antagonists of the glucocorticoid receptor (GR) signaling pathway - cell viability counter screen (AID 720693). Note: nearly all actives have a fitted effect of over 55% in size. Note: potency is the fitted concentration of half-maximal effect.
Assay [12] can be described thus: qHTS assay to identify small molecule antagonists of the thyroid receptor (TR) signaling pathway (AID 743065). Note: nearly all actives have a fitted effect of over 55% in size. Note: potency is the fitted concentration of half-maximal effect. The gist of the method: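 Antagonism measured as loss of luciferase signal in GH3 cells stably carrying a TRE-luciferase reporter, co-treated with compound and T3 (1 nM final) for 23.5 h at 37 C. Viability was read in the same well by CellTiter-Fluor.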

Assay [13] relates to thyroid hormone receptor (rat, GH3 cells). The assay is described as follows: qHTS assay to identify small molecule agonists of the thyroid receptor (TR) signaling pathway (AID 743066; calls by dose curve).
A short description of assay [14]: qHTS assay to identify small molecule antagonists of the estrogen receptor alpha (ER-alpha) signaling pathway - cell viability counter screen (AID 743074; calls by dose curve;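 note: HEK293 cells carrying ER-alpha-UAS-bla reporter stimulated with 17beta-estradiol; nearly all actives have a fitted effect of over 45% in size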; note: potency is the fitted concentration of half-maximal effect).
Assay [15] in a line: qHTS assay to identify small molecule antagonists of the estrogen receptor alpha (ER-alpha) signaling pathway using the BG1 cell line - cell viability counter screen (AID 743081).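 Note: compound given together with 17beta-estradiol as the ER stimulus; series mostly up to about 70 µM; nearly all actives have a fitted effect of over 45% in size.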
Another assay concerns the target Aromatase (Homo sapiens) (UniProt P11511). Nature of the assay: qHTS assay to identify aromatase inhibitors (AID 743083). Note: nearly all actives have a fitted effect of over 55% in size. Note: potency is the fitted concentration of half-maximal effect.
Assay [16] is described as follows: qHTS assay to identify aromatase inhibitors - cell viability counter screen (AID 743084).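 Note: cells stimulated with testosterone during compound exposure; nearly all actives have a fitted effect of over 55% in size.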 Note: potency is the fitted concentration of half-maximal effect.
Assay [17] concerns the target Aryl hydrocarbon receptor (Homo sapiens) (UniProt P35869). The assay is described as follows: qHTS assay to identify small molecule that activate the aryl hydrocarbon receptor (AhR) signaling pathway (AID 743085).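 Note: HG2L7.5c1 human HepG2 liver cells with stably integrated DRE-driven firefly reporter; series mostly up to about 70 µM; nearly all actives have a fitted effect of over 15% in size.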 A digest of the protocol: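 24 h compound exposure, 37C, HepG2-derived HG2L7.5c1 cells with DRE-responsive luciferase. Readouts: fluorescence viability, then luminescence at room temperature after 30 min.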

Assay [18] can be described thus: qHTS assay to identify small molecule phospholipidosis (PLD) inducers (AID 1259344; active = well fitted curve in the direction sought with a large enough effect; an effect the other way counts as inactive or inconclusive). A digest of the protocol: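 Accumulated phospholipid, stained red by LipidTOX during 24 h compound treatment of HepG2 cells at 37 C, is quantified from images as pit number and intensity, normalised per cell using Hoechst-stained nuclei.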
A short description of assay [19]: qHTS assay to test for compound auto fluorescence at 535 nm (green) in HepG2 cells (AID 720675).

From PubChem BioAssay (Tox21) come the findings set out here.

Inconclusive results are not listed. The source made the active and inactive calls. Unless noted, calls come from the whole dose curve; as a rule, active = well fitted curve in the direction sought with a large enough effect in the repeat runs; inconclusive = weak or mixed curves; inactive = no such curve, though single readings can be large; an effect the other way counts as inactive or inconclusive.

Chain of Aromatase (Homo sapiens) (P11511 whole entry, looked up): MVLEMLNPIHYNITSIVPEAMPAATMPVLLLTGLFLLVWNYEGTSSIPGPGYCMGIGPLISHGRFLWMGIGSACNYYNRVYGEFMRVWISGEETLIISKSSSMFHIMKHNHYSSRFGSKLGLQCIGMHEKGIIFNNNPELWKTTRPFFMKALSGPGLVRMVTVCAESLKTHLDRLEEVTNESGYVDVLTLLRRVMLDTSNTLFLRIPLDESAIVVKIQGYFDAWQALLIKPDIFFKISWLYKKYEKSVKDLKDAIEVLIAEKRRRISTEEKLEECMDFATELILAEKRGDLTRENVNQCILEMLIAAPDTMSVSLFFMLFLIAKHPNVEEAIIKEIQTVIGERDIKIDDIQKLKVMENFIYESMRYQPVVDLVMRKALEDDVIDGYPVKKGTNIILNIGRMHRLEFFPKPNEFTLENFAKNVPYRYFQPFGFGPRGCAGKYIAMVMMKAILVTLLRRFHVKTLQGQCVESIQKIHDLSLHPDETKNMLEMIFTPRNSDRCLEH
Chain of Aryl hydrocarbon receptor (Homo sapiens) (P35869 whole entry, looked up): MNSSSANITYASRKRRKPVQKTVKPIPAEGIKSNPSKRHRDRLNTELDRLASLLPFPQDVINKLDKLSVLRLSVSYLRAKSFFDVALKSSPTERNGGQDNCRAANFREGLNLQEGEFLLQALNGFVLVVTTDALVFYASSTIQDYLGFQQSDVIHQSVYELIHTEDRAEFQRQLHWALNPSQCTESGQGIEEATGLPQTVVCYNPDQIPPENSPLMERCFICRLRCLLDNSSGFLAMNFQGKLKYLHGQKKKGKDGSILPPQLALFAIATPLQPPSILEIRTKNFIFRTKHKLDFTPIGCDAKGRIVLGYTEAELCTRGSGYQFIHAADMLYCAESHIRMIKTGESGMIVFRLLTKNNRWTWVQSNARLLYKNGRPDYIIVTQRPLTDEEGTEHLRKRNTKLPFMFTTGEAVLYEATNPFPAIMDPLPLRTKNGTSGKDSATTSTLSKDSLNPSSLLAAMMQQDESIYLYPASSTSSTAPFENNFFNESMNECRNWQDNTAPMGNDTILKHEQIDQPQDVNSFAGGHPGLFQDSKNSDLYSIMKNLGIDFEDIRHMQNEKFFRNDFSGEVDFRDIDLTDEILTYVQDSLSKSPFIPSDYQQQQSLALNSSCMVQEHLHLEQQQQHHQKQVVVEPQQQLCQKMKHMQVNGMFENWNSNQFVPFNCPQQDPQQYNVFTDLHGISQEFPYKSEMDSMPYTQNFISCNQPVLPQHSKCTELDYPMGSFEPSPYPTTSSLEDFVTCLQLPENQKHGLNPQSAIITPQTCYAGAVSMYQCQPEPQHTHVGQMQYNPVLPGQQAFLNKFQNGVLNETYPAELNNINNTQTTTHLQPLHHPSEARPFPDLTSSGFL

Consider `CNC(C)C(O)c1ccc(O)cc1` (configuration not stated), for which the Potency entry in assay [1], in assay [2], in assay [3], in assay [5], in assay [6] and in assay [8] was “inactive” throughout. The Potency result in assay [9], in assay [10], in assay [11], in assay [12], in [13] and in assay [14] was “inactive” each time. Moreover, the Potency entry (in assay [15]; with Aromatase (Homo sapiens); in assay [16]; in assay [17]; in assay [18]) was “inactive” in each case. The result in assay [4] and in assay [7] was inactive.
On to `OC(c1ccccc1)(c1ccccc1)C1CN2CCC1CC2` (configuration not stated), for which the Potency result in assay [1], in [2], in assay [3], in assay [19], in [5] and in assay [6] was “inactive” each time. The Potency entry in assay [8], in [9], in assay [10], in [11], in assay [13] and in assay [14] was “inactive” throughout. In addition, the Potency result (in [15]; with Aromatase (Homo sapiens); in [16]; in assay [17]; in [18]) was “inactive” each time. Besides, the result in [4] and in [7] was inactive. Moreover, the Potency in [12] was 29.8 µM (active).
`C[C@H]1CC[C@]2(NC1)O[C@H]1C[C@H]3[C@@H]4CC[C@H]5C[C@@H](O[C@@H]6O[C@H](CO)[C@H](O[C@@H]7O[C@H](CO)[C@@H](O)[C@H](O[C@@H]8OC[C@@H](O)[C@H](O)[C@H]8O)[C@H]7O[C@@H]7O[C@H](CO)[C@@H](O)[C@H](O)[C@H]7O)[C@H](O)[C@H]6O)CC[C@]5(C)[C@H]4CC[C@]3(C)[C@H]1[C@@H]2C`: the Potency is 1.33 µM (active) in assay [1]; 7.5 µM (active) in [2]; 3.35 µM (active) in assay [3]; 2.39 µM (active) in [11]; 2.37 µM (active) in assay [12]; 10.7 µM (active) in assay [14]. Further, the figures for the Potency (with Aromatase (Homo sapiens); in assay [16]) were 3.35 µM (active) and 5.96 µM (active), respectively. Also, the compound was classed as inactive in assay [4] and in assay [7]. In addition, the Potency entry in [19], in assay [5], in assay [6], in assay [8], in [9] and in assay [10] was “inactive” each time. Also, the Potency entry in [17] and in assay [18] was “inactive” throughout.
On to `C[C@]12CC[C@H]3[C@@H](CCC4=C(Cl)C(=O)CC[C@@]43C)[C@@H]1CC[C@@H]2O`, for which the Potency result in [1], in assay [2], in assay [3], in [19], in assay [5] and in assay [6] was “inactive” each time. Moreover, the Potency entry in assay [8], in assay [9], in [10], in assay [11], in assay [13] and in assay [14] was “inactive” each time. In addition, the Potency result (in [15]; in the assay with Aromatase (Homo sapiens); in assay [16]; in assay [17]; in [18]) was “inactive” each time. Further, the call in assay [4] and in assay [7] was inactive. The Potency in assay [12] was 13.3 µM (active).
Turning to `O=c1[nH]cc(N(CCCl)CCCl)c(=O)[nH]1`, the Potency result in assay [1], in assay [2], in assay [5], in [6], in assay [8] and in assay [9] was “inactive” in each case. Besides, the Potency entry (in [10]; in assay [11]; in assay [12]; in assay [13]; in assay [15]; with Aromatase (Homo sapiens)) was “inactive” each time. In addition, the Potency result in assay [16], in [17] and in assay [18] was “inactive” in each case. Moreover, the compound was called inactive in [4] and in assay [7].
With `CCNC(C)Cc1cccc(C(F)(F)F)c1` (configuration not stated), the Potency result in [1], in [2], in assay [3], in [5], in [6] and in [8] was “inactive” throughout. In addition, the Potency result in assay [9], in assay [10], in assay [11], in assay [12], in [13] and in assay [14] was “inactive” each time. For the same compound, the Potency result (in assay [15]; with Aromatase (Homo sapiens); in [16]; in assay [17]; in assay [18]) was “inactive” in each case. The compound was called inactive in assay [4] and in assay [7].
Regarding `CC(N)Cc1ccc(O)cc1` (configuration not stated), the Potency result in assay [1], in assay [2], in [3], in [19], in [5] and in assay [6] was “inactive” in each case. The Potency result in [8], in [10], in [11], in assay [12], in [13] and in [14] was “inactive” each time. The Potency result (in [15]; with Aromatase (Homo sapiens); in assay [16]; in assay [17]; in assay [18]) was “inactive” throughout. For the same compound, the outcome in assay [4] and in [7] was inactive.
